TDP43 rescue: rescues yeast growth from TDP-43 toxicity; AID 652104; Potency, µM (titrated, usually from 46.1 µM), for the others: top-dose growth rescue (activation), most hits filed as activators; hit rate 1.8% among 410,000; TDP-43 expressing yeast growth rescue, BacTiter-Glo, 24 h; further: % of control where 0% means no effect; nearly all actives have a fitted effect of over 50% in size
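Cell-based yeast growth screen: TDP-43 expression induced in galactose, inoculum OD600=0.02 after raffinose pregrowth to mid-log. Read-out BacTiter-Glo luminescence at 24 hr, 30 deg C; inhibition of toxicity seen as signal increase.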
ClpP mod: qHTS Assay for Activators of ClpP; ATP-dependent Clp protease proteolytic subunit (Bacillus subtilis (strain 168)), P80244; purified B. subtilis ClpP, FRET peptide cleavage, 20 min; Potency, µM (highest dose often 57.5 µM), without a hit: top-dose activity change, negative = active; hit rate 1.9% among 340,000; active means well fitted falling curve with a large enough effect; inconclusive means small, poorly fitted or top-dose-only effect; inactive means no such curve, though single readings can be large or run the other way; further: the source files actives as falling curves though it sought activators and does not explain the sign; nearly all actives have a fitted effect of over 65% in size
Target sequence (P80244 whole entry, looked up): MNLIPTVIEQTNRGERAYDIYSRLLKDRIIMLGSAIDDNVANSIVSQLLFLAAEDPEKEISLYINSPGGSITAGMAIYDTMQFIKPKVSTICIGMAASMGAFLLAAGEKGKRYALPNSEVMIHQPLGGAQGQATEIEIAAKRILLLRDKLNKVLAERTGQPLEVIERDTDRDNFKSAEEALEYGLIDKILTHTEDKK
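ClpP 10 microg/mL final, pH 8 Tris/KCl buffer with BSA, glycerol, Tween-20; compound pinned in; FRET-FV substrate; RT 20 min; Ex320/Em430; ΔFRET vs ADEP 5.8 microM, DMSO, no enzyme.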
Abeta yeast res: A-beta toxicity reversal in yeast; yeast expressing A-beta42, growth rescue, OD600, 48 h; response scale: 0% DMSO, 100% iron-clioquinol control; Potency, µM (top dose mostly 46.1 µM), hits mostly activators; hit rate 0.063% among 410,000; further: nearly all actives have a fitted effect of over 55% in size
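Growth rescue measured by 600 nm absorbance after 48 h yeast culture at 30 C with compound. Values normalized between DMSO and an equimolar ferric chloride plus clioquinol control.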
FUS yeast rescue: rescues growth of FUS-expressing yeast. S. cerevisiae FUS-expressing, growth rescue, OD600, 24 h. Potency, µM (highest dose often 76.6 µM), hits mostly activators. hit rate 0.24% among 390,000;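 further: plate controls were DMSO vehicle for no effect and reference control for full effect; nearly all actives have a fitted effect of over 55% in size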
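Cultures pregrown in 2.5% raffinose medium are shifted to minimal medium containing 2% galactose to express toxic FUS. Compounds are tested at several concentrations. After 24hr at 30C, growth is quantified at 600 nm absorbance.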
aSyn rescue: rescues yeast growth from alpha-synuclein toxicity; Yeast expressing alpha-synuclein, growth rescue, BacTiter-Glo, 24 h; Potency, µM (highest dose often 46.1 µM), without a hit: at the top dose growth rescue (activation), most hits filed as activators; hit rate 0.14% among 370,000; further: % of control where 0% means no effect; nearly all actives have a fitted effect of over 65% in size
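Screening used galactose-induced yeast with toxic alpha-synuclein levels, exposed to compound for 24 hr at 30 deg C. Cell growth, read with BacTiter-Glo luminescence, gave the measured signal.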
MmCpn inh: blocks the Methanococcus maripaludis chaperonin Mm-Cpn. Potency, µM (doses to about 76.9 µM), for inactives: top-dose activity, negative = inhibition, most hits filed as inhibitors. AID 504842. purified Mm-Cpn ATPase, ADP Transcreener TR-FRET. hit rate 0.031% among 330,000; further: on the % scale 0 is the no-effect control and ±100 the full control effect; nearly all actives have a fitted effect of over 80% in size
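ATPase read-out: TR-FRET ADP immunoassay (anti-ADP Eu cryptate vs ADP-d2), ex 320 nm, em 590/665 nm; signal drops as ADP forms. Enzyme 25 nM, ATP 10 uM, 30 min at 37°C after 10 min compound preincubation.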
An asterisk follows results filed as active; i = inactive; ? = inconclusive; nt = not tested or not shown. A selection: hits, their analogues and other compounds. The true share with any hit is near 3.6%. Unless noted, the call rests on the fitted dose curve; in most records, active means well fitted curve in the direction sought with a large enough effect; inconclusive means small, poorly fitted or top-dose-only effect, or another doubt; inactive means no such curve, though single readings can be large; an effect the other way counts as inactive or inconclusive. Potency means the concentration at half of the fitted maximal effect.

SMILES	TDP43 rescue	ClpP mod	Abeta yeast res	FUS yeast rescue	aSyn rescue	MmCpn inh
COc1ccc(NC(=O)CSC2=Nc3ccccc3C3=NC(Cc4ccccc4)C(=O)N23)cc1 (centres undefined)	8.4%	-7.7%	i	?	nt	nt
CN(C(=O)COc1ccccc1C(=O)Nc1ccccc1)c1ccccc1	nt	-3.8%	nt	nt	-4.5%	nt
CCC(Oc1ccccc1-c1nnc(-c2ccccc2)o1)C(=O)Nc1ccc(C(C)=O)cc1 (centres undefined)	3.9%	1.6%	i	i	nt	nt
O=C(OCCF)N1CCN(/[N+]([O-])=N/Oc2ccc([N+](=O)[O-])cc2[N+](=O)[O-])CC1	nt	nt	nt	nt	-48.7%	nt
NC(=O)C1CCN(c2nc(-c3ccc4c(c3)OCO4)cs2)CC1	nt	nt	nt	nt	nt	-0.4%
CCOC(=O)c1noc2nc(C)n(CC(=O)Nc3ccc(Br)cc3C)c(=O)c12	26.9%	-2.6%	i	i	nt	nt
Cc1ccc(CC(=O)NCC2CCCCC2)cc1	14.6%	1.4%	i	i	9.0%	0.4%
COC(=O)c1cc(=O)nc2sc(-c3ccc(F)cc3)nn12	-7.8%	28.2µM*	i	i	-13.9%	-3.3%
O=C(COC(=O)c1c(Cl)cccc1Cl)Nc1ccccc1Br	14.1µM*	-20.2%	i	nt	3.2%	0.8%
Cc1ccc(-n2ncc(C(=O)Nc3ccc4c(c3)OCO4)c2C2CCN(C(=O)OC(C)(C)C)CC2)c(C)c1	-22.9%	-1.4%	i	?	nt	nt
CCc1cc2c(cc3c(=O)n(CC(=O)NCCc4ccccc4)ncn32)s1	21.5%	-3.8%	i	i	nt	nt
C#CCSc1nccc(-c2nn(-c3ccc(C)cc3)ccc2=O)n1	-15.0%	?	i	35.5µM*	5.5%	-16.6%
CCOc1ccc(N(CC)S(=O)(=O)N2CCCC(C(=O)Nc3ccc(OC)c(Cl)c3)C2)cc1 (centres undefined)	14.4%	1.3%	i	i	nt	nt
C[C@H]1C2CC(OC(=O)NCCCc3ccccc3)C(C2)[C@H]2CCCCN21 (some centres undefined)	nt	nt	nt	i	nt	nt
O=[N+]([O-])c1ccc2[nH]c(O)c(N=NC(=S)Nc3cccnc3)c2c1	10µM*	-2.0%	i	i	-7.9%	-1.8%
CC(=O)c1cc2c(cc1NC(=O)CSc1nc3ccc(C)cc3[nH]1)OCO2	12.6µM*	-0.7%	i	i	7.8%	-3.4%
O=C(CN1C(=O)c2cccc3cccc1c23)NCC1CCCO1 (centres undefined)	14.4%	25.1µM*	i	i	-15.0%	0.2%
Cc1cccc(C(=O)N2c3ncnn3C3(CCCCC3)[C@@H]3CCCC[C@@H]32)c1	?	-1.7%	i	i	nt	nt
O=C(Oc1c(Cl)cc(Cl)c2cccnc12)c1cccc([N+](=O)[O-])c1	2µM*	1.7%	i	i	?	0.4%
Cc1ccc(Nc2ncnc3c2nc2n3CCCC2)c(Br)c1	17.8µM*	-5.4%	i	i	nt	nt
CCN(CC)C(=O)N1CCN(/[N+]([O-])=N/Oc2ccc([N+](=O)[O-])cc2[N+](=O)[O-])CC1	nt	nt	nt	nt	-58.5%	nt
CCSc1nc(-c2ccc(OC)cc2)n(-c2nc3ccccc3s2)n1	20.6%	28.2µM*	i	i	4.3%	-4.0%
O=C(NC1CC1)C1=C[C@H](c2csc3ccccc23)C[C@H](OCc2ccc(CO)cc2)O1	?	-1.1%	i	i	9.5%	0.9%
O=C(Nc1cccc(C(=O)N2CCCCC2)c1)c1nsc2ccccc12	35.5µM*	0.2%	i	i	nt	nt
Cc1ccccc1-n1c2nc(=O)[nH]c(=O)c-2cc2c(Cl)cccc21	3.55µM*	3.8%	i	i	nt	nt
SMILES	TDP43 rescue	ClpP mod	Abeta yeast res	FUS yeast rescue	aSyn rescue	MmCpn inh
O=C(Cc1cccs1)NNC(=S)NC(=O)c1ccco1	?	nt	10µM*	i	?	0.5%
CCCCNC(=O)C1=CC(c2ccc3c(c2)OCO3)=NS(=O)(=O)N1C	0.0%	-1.6%	i	i	nt	nt
O=C(Cn1nc(-c2ccc(Cl)cc2)ccc1=O)NCCc1ccccc1	5.2%	-8.0%	i	i	1.5%	nt
CC(/C=N/n1c(-c2ccccn2)n[nH]c1=S)=C\c1ccccc1	9.3%	nt	i	i	-1.5%	2.5%
Cc1cccc(Cn2cc(C(=O)Nc3cc(F)ccc3F)ccc2=O)c1	22.4µM*	-0.1%	?	?	?	nt
COc1ccc(C2=CC(=O)C[C@H](c3ccc(OC)cc3)C2)cc1	14.1µM*	-3.0%	i	?	5.1%	-2.3%
CCOc1ccc(C(=O)Nc2ccc3nc(SCC(=O)N(C)c4ccccc4)sc3c2)cc1	6.6%	4.0%	i	i	nt	nt
CN(C)S(=O)(=O)N(CC(=O)NCCSCc1c(F)cccc1Cl)c1ccccc1	24.0%	-1.0%	i	i	-4.0%	nt
Cc1ccc2c(c1)c(=O)c1ccccc1n2CCCC(=O)Nc1ccc(Cl)c(Cl)c1	6.5%	3.8%	i	i	nt	nt
CCc1ccc(N2C(=O)CSC23C(=O)N(Cc2cccc(OC)c2)c2ccccc23)cc1 (centres undefined)	-4.9%	-1.3%	i	i	22.1%	nt
Cc1ccc(-c2nc3ncccc3o2)cc1NC(=O)COc1ccccc1	3.2%	31.6µM*	i	i	-10.8%	-11.5%
COC(=O)c1c(C)oc(C)c1S(=O)(=O)N1CCCCC1	6.6%	17.8µM*	i	i	0.3%	1.0%
Brc1ccccc1-c1nc2c3ccccc3ncn2n1	14.1µM*	-11.0%	i	i	-6.0%	3.1%
O=C(CSc1ccc2c(c1)OCCO2)Nc1ccccc1	4.3%	0.9%	i	i	-2.2%	nt
N#CC1=C(O)CCCn2c1nc1ccccc1c2=O	1.6%	-6.0%	i	i	-16.6%	-3.3%
O=C(Nc1ccc2c(c1)OCO2)N1CCN(c2cccc(C(F)(F)F)c2)CC1	10µM*	-3.4%	i	i	-8.6%	-0.6%
Cn1nc(C(F)(F)F)c(C(=O)Nc2ccc(C(F)(F)F)cc2)c1Cl	20µM*	-2.0%	i	i	-3.6%	0.4%
Cc1nc2c(OCc3cc(Cl)cc(Cl)c3)cccn2c1N(C)C(=O)CCC1CCCC1	35.5µM*	-7.0%	i	?	-44.2%	nt
COc1ccc(C(=O)Nc2ccc3c(c2)C(=O)N(C)[C@H]2CC[C@H](CC(=O)NCC4CC4)O[C@@H]2CO3)cc1	nt	nt	nt	i	nt	nt
